This assay relates to Fibrinogen (Alexa647-labelled). The assay is described as follows: fibrinogen binders on compound microarrays, profiling panel, artefact control for SMM control-protein annotation, biochemical, small-molecule microarray, 635/667 nm fluorescence (AID 1131).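 Also: z-score merges 667 nm fluorescence with per-spot signal-to-noise over triplicate slides.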 The settings on record: fibrinogen-A647 binding fluorescence, higher = more signal.
For `COc1ccc([Si](C)(C)[C@@H]2[C@@H](CCO)O[C@]3(C(=O)N(Cc4cccc(N5CCOC5=O)c4)c4ccccc43)[C@H]2C)cc1`, the composite z-score came to 0.9.

With `COCCOC(=O)N1C(=O)[C@@]2(c3ccccc31)[C@H](C(N)=O)[C@H]1C(=O)O[C@H](c3ccccc3)[C@H](c3ccccc3)N1[C@@H]2c1ccc(O)cc1`, the composite z-score was -0.649.

`O=C1C[C@@](C(=O)NCc2ccccc2)(c2ccc([N+](=O)[O-])cc2)[C@@H](c2ccc(CO)cc2)N1CC12CC3CC(CC(C3)C1)C2` showed a composite z-score of -0.151.

The compound `COCC(=C=CC[C@H](O)c1cccc(OCCO)c1)CCO` gave a composite z-score of -0.535.

In the case of `COCCCNC(=O)[C@@]1(Cc2ccccc2CN=[N+]=[N-])N=C(c2ccc(OCCCO)cc2)O[C@H]1c1ccccc1CN=[N+]=[N-]`, the composite z-score came to 0.922.

`COC(=O)[C@]1(Cc2ccccc2)N=C(c2ccc(OCCCO)cc2)O[C@@H]1c1ccccc1N=[N+]=[N-]` yielded a composite z-score of 0.863.

`COC(=O)[C@@]1(Cc2ccc(F)cc2)[C@H]2c3cc(C(=O)N(C)C)n(Cc4ccc(C)o4)c3C[C@H]2CN1C(=O)c1ccccc1` displayed a composite z-score of -1.92.

Turning to `CC(C)=CCCC(C)=CC(O)C1C=CC2C(=O)N(c3ccccc3)C(=O)C2N1Nc1ccc(C(C)C)cc1` (stereo not given), the composite z-score turned out to be 0.998.

On to `COc1ccccc1CN1C(=O)c2ccccc2[C@@H](C(=O)NCc2ccccc2)[C@@H]1c1ccc(CO)cc1`, for which the composite z-score stood at 0.688.

The compound `CC#CC(=O)Oc1ccc(Br)cc1C=CC(=O)OCC` had a composite z-score of -0.382.

The compound `O=C(NC1CC1)[C@@H]1c2ccccc2C(=O)N(C2Cc3ccccc3C2)[C@H]1c1ccc(CO)cc1` gave a composite z-score of -0.677.

For the compound `COCCCNC(=O)[C@@H]1c2ccccc2C(=O)N(Cc2ccccc2OC)[C@H]1c1ccc(CO)cc1`, the composite z-score was -0.444.

`O=C(O)[C@H](Cc1ccccc1)n1cc(-c2ccccc2)nn1` returned a composite z-score of 0.368.

In turn, `C=CC[C@]1(C(=O)NCc2ccccc2)N=C(c2ccc(OCCCO)cc2)O[C@H]1c1ccccc1CN=[N+]=[N-]` had a composite z-score of 1.02.

Regarding `CN1C(=O)C2C=CC(C(O)c3ccc(F)cc3)N(N(c3ccccc3)c3ccccc3)C2C1=O` (stereo not given), the composite z-score was -1.13.

The compound `C=CCC(OC(C)=O)[C@@H]1[C@@H](N(Cc2ccc(-c3cccc(C(F)(F)F)c3)o2)C(=O)Cc2ccc(OC)cc2)c2cc(OCCCO)ccc2N1C(=O)c1ccc2ccccc2c1` (stereo not given in full) gave a composite z-score of -1.

`CN(C)CCCCCCNC(=O)[C@@H]1C[C@@H]2C(=O)N[C@@H](CCCC[N+](C)(C)C)C(=O)N2[C@@H]1c1ccc(O)cc1` showed a composite z-score of -0.335.

In the case of `CC(C)CNC(=O)[C@@]1(Cc2ccccc2I)c2ccccc2C(=O)N(Cc2ccccc2C(F)(F)F)[C@H]1c1ccc(CO)cc1`, the composite z-score is -0.105.

Compound `C=CC[C@]1(C(N)=O)N=C(c2ccc(OCCCO)cc2)O[C@H]1c1ccccc1` showed a composite z-score of 0.691.

`COCCCNC(=O)[C@@]1(Sc2ccc(C)cc2)CC(=O)N(Cc2ccccc2Cl)[C@@H]1c1ccc(CO)cc1` came in with a composite z-score of 0.833.

`CCCC=C(CCC)[C@@H](NC(=O)OCC(C)C)c1ccccc1` gave a composite z-score of 0.471.

For `OCC1C=C(/C=C/c2ccccc2)CN1Cc1ccccc1Br` (stereo not given), the composite z-score was 0.891.

Take `CN1C(=O)C2C=CC(C(O)C=Cc3ccc([N+](=O)[O-])cc3)N(Nc3ccccc3)C2C1=O` (stereo not given): the composite z-score worked out at 1.01.

On to `COC(=O)[C@@]1(Cc2ccccc2)[C@H]2c3cc(C(=O)N4CCCC4)n(Cc4ccc(O)c(OC)c4)c3C[C@H]2CN1C(=O)c1ccccc1`, for which the composite z-score was -0.685.

On to `CN(C)CCCCCCNC(=O)[C@@H]1C[C@@H]2C(=O)N3CCC[C@H]3C(=O)N2[C@@H]1c1ccc(O)cc1`, for which the composite z-score turned out to be 0.539.

For the compound `C[N+](C)(C)CCCC[C@@H]1NC(=O)[C@H]2C[C@@H](C(=O)NCCCCCCNC(=O)CS)[C@@H](c3ccc(O)cc3)N2C1=O`, the composite z-score is -2.2.

`COC(=O)C(CC#Cc1ccc2c(c1)[C@]1(C(=O)N2)[C@H](c2ccccc2OCCO)N2[C@H](c3ccccc3)[C@H](c3ccccc3)OC(=O)[C@H]2[C@@H]1C(=O)O)C(=O)OC`: the composite z-score was 0.765.

`NCCCCCNC(=O)[C@H]1C[C@H]2C(=O)N3CCC[C@H]3C(=O)N2[C@H]1c1ccc(O)cc1` had a composite z-score of 0.894.

`C=CCC(OC(C)=O)[C@@H]1[C@@H](N(Cc2ccc(-c3ccccc3)cc2)C(=O)Cc2ccc(F)cc2)c2cc(OCCCO)ccc2N1C(=O)c1ccc2ccccc2c1` (stereo not given in full) gave a composite z-score of -0.163.

As to `CCOc1ccc(N2C(=O)CSC2c2cccc([N+](=O)[O-])c2)cc1` (stereo not given), the composite z-score came to 0.71.

`C=C(CCCC)/C(=C/C[C@H](OC(C)=O)c1ccccc1OCCO)c1cnc2ccccc2c1` displayed a composite z-score of -0.128.

The compound `C=CC[C@]1(C(N)=O)COC(c2ccc(OCCCO)cc2)=N1` returned a composite z-score of 0.561.

Consider `COCCOC(=O)N1C(=O)[C@@]2(c3cc(C#CC4=CCCCC4)ccc31)[C@H](C(N)=O)[C@H]1C(=O)O[C@H](c3ccccc3)[C@H](c3ccccc3)N1[C@@H]2c1ccc(O)cc1`, for which the composite z-score was determined as 0.958.

`O=C1O[C@@H](c2ccccc2)[C@@H](c2ccccc2)N2[C@@H](c3ccc(OCCO)cc3)[C@]3(C(=O)Nc4ccc(C#CC5=CCCCC5)cc43)[C@@H](C(=O)N3CCCCCCC3)[C@H]12` displayed a composite z-score of 0.772.

The compound `COc1ccc([Si](C)(C)[C@@H]2[C@@H](CCn3cc([C@H](O)c4ccccc4)nn3)O[C@]3(C(=O)N(Cc4cccc(N5CCC5=O)c4)c4ccccc43)[C@H]2C)cc1` displayed a composite z-score of 0.119.

For the origin of these results see PubChem BioAssay.
